# Results published in the supplement of paper PMC6555819.
# Key:
# Assay in all cases: PBM binding z-score (relative to random genomic background probes); higher = stronger binding; sequences stand for … in GC…GCGATTGACAGCGTAGAATGAAGG
# [1] = test system: FXR:RXRa (NR concentration 270 nM, RXRa partner concentration 90 nM)
# Procedure, shortened: (§1)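 Regression normalization was applied to scanned fluorescence from custom Agilent 4×180K protein-binding microarrays. Before scanning, arrays were incubated 1 h with ligand-free nuclear receptor dimers, and binding was detected with antibodies against each partner (one per run). Binding z-scores use the random background probes as reference.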
# [2] = test system: LXRa:RXRa (NR concentration 270 nM, RXRa partner concentration 90 nM)
# Procedure, shortened: as §1
# [3] = test system: LXRa homodimer (NR concentration 270 nM)
# Procedure, shortened: as §1
# [4] = test system: LXRb:RXRa (NR concentration 270 nM, RXRa partner concentration 90 nM)
# Procedure, shortened: as §1
# [5] = test system: LXRb homodimer (NR concentration 270 nM)
# Procedure, shortened: as §1
# [6] = test system: PPARa:RXRa (NR concentration 270 nM, RXRa partner concentration 90 nM)
# Procedure, shortened: as §1
# [7] = test system: PPARg:RXRa (NR concentration 180 nM, RXRa partner concentration 90 nM)
# Procedure, shortened: as §1
# [8] = test system: PPARg:RXRa 270nM:90nM, anti-RXR (NR concentration 270 nM, RXRa partner concentration 90 nM)
# Procedure, shortened: as §1
# [9] = test system: PPARg:RXRa 30nM:10nM, anti-RXR (NR concentration 30 nM, RXRa partner concentration 10 nM)
# Procedure, shortened: as §1
# [10] = test system: PPARg:RXRa 90nM:30nM, anti-RXR (NR concentration 90 nM, RXRa partner concentration 30 nM)
# Procedure, shortened: as §1
# [11] = test system: PPARg:RXRa DBDmut IVT, anti-RXR (DBD mutation: RXRa K156A/R161A, NR concentration 270 nM, RXRa partner concentration 90 nM)
# Procedure, shortened: as §1
# [12] = test system: PPARg:RXRa IVT, anti-PPARg (NR concentration 270 nM, RXRa partner concentration 90 nM)
# Procedure, shortened: as §1
# [13] = test system: PPARg DBDmut:RXRa IVT, anti-PPARg (DBD mutation: PPARg1 K132A/R137A, NR concentration 270 nM, RXRa partner concentration 90 nM)
# Procedure, shortened: as §1
# [14] = test system: PPARg DBDmut IVT, anti-PPARg (DBD mutation: PPARg1 K132A/R137A, NR concentration 270 nM)
# Procedure, shortened: as §1
# [15] = test system: PPARg homodimer (NR concentration 180 nM)
# Procedure, shortened: as §1
# [16] = test system: PXR:RXRa (NR concentration 270 nM, RXRa partner concentration 90 nM)
# Procedure, shortened: as §1
# [17] = test system: PXR homodimer (NR concentration 270 nM)
# Procedure, shortened: as §1
# [18] = test system: RARa:RXR (NR concentration 270 nM, RXRa partner concentration 90 nM)
# Procedure, shortened: as §1
# [19] = test system: RARa homodimer (NR concentration 270 nM)
# Procedure, shortened: as §1
# [20] = test system: RARb:RXRa (NR concentration 270 nM, RXRa partner concentration 90 nM)
# Procedure, shortened: as §1
Sequence,PBM binding z-score [1],PBM binding z-score [2],PBM binding z-score [3],PBM binding z-score [4],PBM binding z-score [5],PBM binding z-score [6],PBM binding z-score [7],PBM binding z-score [8],PBM binding z-score [9],PBM binding z-score [10],PBM binding z-score [11],PBM binding z-score [12],PBM binding z-score [13],PBM binding z-score [14],PBM binding z-score [15],PBM binding z-score [16],PBM binding z-score [17],PBM binding z-score [18],PBM binding z-score [19],PBM binding z-score [20]
TATGCTAGGTCAGTTGGTCAGCTAACGAGCTGCC,0.676,1.92,0.835,0.423,1.02,1.46,1.17,1.26,0.0933,0.733,1.61,2.75,1.5,0.759,0.0439,0.247,-0.553,0.47,-0.649,3.04
TCATATAGGTAACGGTGAAAGTCGAACGATATGA,0.511,0.386,-0.274,0.302,-0.326,1.52,1.63,2.54,3.34,2.78,4.89,4.04,1.45,1.23,-0.0318,0.0146,-0.0521,0.23,0.533,0.479
ACTATTAGTTGAGACGAGAGCAACCGATAGGTTG,-0.0812,-0.233,-0.161,-0.216,0.14,-0.533,0.493,-0.133,0.37,0.081,-0.112,-0.0541,0.442,0.157,0.139,-0.467,-0.273,-0.313,0.747,-0.263
CTCGAAAGGTCGTGCTCAGGTGAATATACCAAAC,5.33,4.19,0.375,3.82,0.534,5.05,2.81,3.84,1.1,2.6,0.879,2.15,0.682,0.68,1.34,3.6,0.506,4.28,0.678,3.92
CCTACTGGGCCAAGATCATTGATCAGTCAAAGCA,-0.667,-0.791,-0.405,-0.59,-1.07,0.131,0.378,0.483,-0.171,0.221,3.49,2.81,-0.235,-0.518,-0.385,-0.498,-0.795,-0.319,-0.424,-0.341
ATCTCTAGGTAACCAGTTCAGTGAAAGAGAGGAC,0.76,0.635,0.481,0.706,1,1.26,1.06,1.24,0.669,0.873,3.36,3.09,0.836,0.902,1.06,1.19,1.26,1.04,1.15,0.835
GCTGCTAGGTCAGGTTGGTTAGCTAACGGGTACG,1.06,0.689,-0.475,0.322,-0.199,1.24,0.149,0.709,-0.629,0.079,3.18,1.92,-0.902,-0.404,0.608,0.32,-0.467,0.712,-0.719,3.07
CGTCCAAGGTCAACGTCAGTGAAAGAGACTCGAA,7.13,5.39,0.128,4.19,0.597,5.64,5.37,5.51,1.61,4.17,3.75,3.71,0.344,-0.9,2.39,3.66,0.793,4.09,1.2,5.37
ATATGTAGGTTACATCCGGGTCATTCCGGCTATG,1.93,4.16,1.81,2.68,0.955,4.37,5.96,5.25,2.7,4.37,7.45,7.39,4.71,3.42,2.43,3.36,1.56,3.56,0.832,2.14
CCTACTGGTCCATTCAGAGGTCATTGATCATATG,2.73,4.6,7.06,3.9,1.12,3.32,0.652,1.92,0.224,1.05,0.337,1.32,-0.102,0.307,3.17,4.52,4.29,4.42,1.99,2.89
GCATATAGGTAATACATGGTGAAAGTCCGATTGT,-0.0336,0.0177,0.188,-0.279,-0.173,0.369,0.96,0.694,0.313,0.476,3.87,2.35,0.904,0.833,0.511,0.00943,0.145,0.174,0.397,-0.202
ATCGAAAGGTTGAAGGTGAGTATACCCACCCGAA,0.788,1.06,-0.269,0.741,0.0854,2.36,1.68,1.92,0.761,1.52,-0.526,0.764,0.619,0.928,0.699,1.06,-0.0881,1.79,0.177,1.66
GCTTCTAGATCAAGGTTAAGAAAGACTAAGCTAA,-0.054,0.652,-0.313,0.697,-0.427,1.58,0.749,1.77,0.224,1.13,0.942,0.862,-0.0506,0.106,0.0754,0.437,0.0298,0.885,-0.746,0.841
CTCGAAATGTCGTGCTCAGGTGAGTATACCAAAC,0.0674,-0.048,-0.175,-0.182,0.0146,-0.0536,-0.165,-0.324,0.0529,-0.0106,-0.127,0.323,0.0105,0.169,-0.101,-0.206,-0.0833,0.0583,0.245,0.417
GTACCAAGGTGAATAGGTCGATGATGAGTAGGCG,0.682,0.499,-0.251,0.484,-0.293,1.89,1.69,1.53,0.803,1.28,1.55,2.61,0.551,-0.172,1.08,0.477,0.109,1.13,0.983,2.01
TAGCCTAGGCCATGCGGGCCAGTATAGTGTCGGC,-0.771,-1.17,-0.671,-1.47,-1.47,-0.776,-0.313,-1.06,-0.847,-1.18,-0.849,-0.0851,-0.949,-1.38,-1.26,-0.956,-1.02,-0.877,-1.18,0.00206
TATACAGAGTCAAAGGCCAGAGTACGAATGTCGA,0.1,0.487,0.0394,0.0721,0.0425,1.1,2.17,2.98,1.53,2.73,-0.677,0.809,0.657,0.798,0.172,0.3,0.152,0.733,-0.267,1.19
ACGAGCAGGCCAAGTTTGGGTCACTCAAACAAAG,0.0598,-0.0138,-0.363,0.536,-0.887,1.33,-0.00564,0.0624,-0.543,-0.429,-0.114,0.246,-0.842,-0.922,0.235,0.69,-0.152,1.46,-0.613,1.54
CCTACTTGGCCAAAGGTCATTGATTCCAATGCTC,5.47,5.24,4.8,5.11,1.42,5.78,9.42,8.35,8.32,9.45,2.53,4.83,0.228,0.876,3.67,5.46,2.07,5.85,1.65,4.57
